Screening results: PubChem BioAssay, National Center for Advancing Translational Sciences (NCATS)
HT1080 IDH1KD tx – qHTS for induction of synthetic lethality in tumor cells producing 2HG: qHTS for the HT-1080-IDH1KD cell line | HT-1080 IDH1 knockdown viability, ATP luminescence, 48 h | Potency, µM (highest dose often 46.1 µM), for the others: top-dose activity, negative = toxicity, usual class: cytotoxic | 360,000 tested, 2% active;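 note: potency is the fitted concentration of half-maximal effect; 0% = DMSO wells and -100% = cell-free medium wells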
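CellTiter-Glo luminescence after 48 h compound exposure at 37 degrees C of IDH1-knockdown HT-1080 cells in 5% FBS RPMI. %Activity scaled between DMSO wells and cell-free media wells, with curves fitted and assigned curve classes.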
HT1080-NT tox – qHTS for induction of synthetic lethality in tumor cells producing 2HG: qHTS for the HT-1080-NT fibrosarcoma cell line; HT-1080-NT fibrosarcoma viability, CellTiter-Glo ATP luminescence, 48 h; Potency, µM (top dose mostly 46.1 µM), for inactives: at the top dose activity, negative = less viability, hits mostly cytotoxic; 360,000 tested, 1.6% active;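 note: NT is the 2HG producing partner of a matched IDH1 knockdown line; potency is the fitted concentration of half-maximal effect; 0% = DMSO-treated cells and -100% = media-only wells without cells; nearly all actives have a fitted effect of over 55% in size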
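Viability by CellTiter-Glo luminescence after 48 h compound exposure at 37C of HT-1080-NT cells (750/well, RPMI, 5% FBS). % activity scaled between DMSO wells and medium-only wells, then curve-fitted and categorized by curve class.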
12-LOX inh – Primary qHTS assay for inhibitors of human arachidonate 12S-lipoxygenase (ALOX12): Round 2; Polyunsaturated fatty acid lipoxygenase ALOX12 (Homo sapiens), P18054; purified 12hLO, xylenol orange hydroperoxide absorbance; Potency, µM (doses to about 108 µM), inactives show at the highest dose activity change, negative = inhibition, usual class: inhibitors; 580,000 tested, 1.1% active; AID 1671190, 2021; note: potency is the fitted concentration of half-maximal effect
Target sequence (P18054 whole entry, looked up): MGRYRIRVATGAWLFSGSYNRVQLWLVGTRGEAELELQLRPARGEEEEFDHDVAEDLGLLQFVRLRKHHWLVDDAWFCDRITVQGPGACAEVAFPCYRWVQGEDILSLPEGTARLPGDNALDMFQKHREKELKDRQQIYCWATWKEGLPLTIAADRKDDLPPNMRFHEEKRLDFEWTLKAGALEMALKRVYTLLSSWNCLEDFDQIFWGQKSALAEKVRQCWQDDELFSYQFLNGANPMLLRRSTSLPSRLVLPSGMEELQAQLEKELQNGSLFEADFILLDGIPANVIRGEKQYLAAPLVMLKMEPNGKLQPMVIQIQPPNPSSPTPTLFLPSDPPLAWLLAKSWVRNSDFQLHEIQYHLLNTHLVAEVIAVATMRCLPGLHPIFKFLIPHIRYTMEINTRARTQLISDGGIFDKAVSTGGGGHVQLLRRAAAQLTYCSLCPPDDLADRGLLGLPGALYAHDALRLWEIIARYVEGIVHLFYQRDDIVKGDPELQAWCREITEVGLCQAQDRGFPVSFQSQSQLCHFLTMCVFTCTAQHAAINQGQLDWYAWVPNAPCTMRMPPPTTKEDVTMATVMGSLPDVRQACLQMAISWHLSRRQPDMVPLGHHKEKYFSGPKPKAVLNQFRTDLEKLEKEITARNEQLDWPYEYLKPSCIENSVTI
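Purified human 12hLO (150 nM final) in 25 mM Hepes, 0.01% Triton X-100, pH 7.0 was preincubated 15 min at room temperature with compound. Then 40 uM arachidonic acid was added, 30 min. Hydroperoxide was read by Fe-XO absorbance ratio 573/405 nm.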
TDP1 cell noCPT – qHTS for Inhibitors of human tyrosyl-DNA phosphodiesterase 1 (TDP1): qHTS in cells in absence of CPT; DT40 Tdp1-/- hTDP1 cells, no CPT, ATP luminescence, 48 h; Potency, µM (top dose mostly 46.2 µM), for inactives: at the highest dose activity change, negative = growth inhibition, most hits filed as inhibitors; 420,000 tested, 15% active; AID 686978, 2013; note: potency is the fitted concentration of half-maximal effect; nearly all actives have a fitted effect of over 55% in size
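No-CPT arm: Tdp1-/-;hTDP1 DT40 cells (400/well) plus compounds, incubated ≥48 hr at 37 °C. Readout CellTiter-Glo luminescence.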
IL1B secr inh – qHTS for Inhibitors of Inflammasome Signaling: IL-1-beta AlphaLISA Primary Screen; 360,000 tested, 4.7% active; activity change, % at 57.5 µM; THP-1 LPS/ATP IL-1B secretion, AlphaLISA, 16 h; stronger effect = lower value; AID 743279, 2014; in the data active = activity change below about -50%; inconclusive = mostly about -30% to -49%
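Secreted IL-1B measured by AlphaLISA bead assay after 16 h compound exposure of THP-1 cells; compounds (final up to 57.5 uM) added 1 h before LPS (250 ng/mL) and ATP (1.25 mM) stimulation; lower signal means less secretion.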
TDP1 cell CPT – qHTS for Inhibitors of human tyrosyl-DNA phosphodiesterase 1 (TDP1): qHTS in cells in presence of CPT | 420,000 tested, 12% active | chicken DT40 Tdp1-/-;hTDP1 cells + 20 nM CPT, ATP luminescence, 48 h | Potency, µM (doses to about 46.2 µM), inactives show at the top dose activity change, negative = growth inhibition, hits mostly inhibitors; note: potency is the fitted concentration of half-maximal effect; nearly all actives have a fitted effect of over 55% in size
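Cell growth measured by CellTiter-Glo luminescence after a minimum 48 h, 37 C compound exposure with 20 nM CPT in Tdp1-knockout DT40 cells stably expressing hTDP1, seeded 400/well; qHTS titration format.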
Starred values were filed as active, the others as inactive; ? = inconclusive; . = no result shown; [ ] = remark or other dose. The sample as a whole holds a higher share of hits than the screen did. Unless noted, calls come from the whole dose curve; as a rule, active = well fitted curve in the direction sought with a large enough effect; inconclusive = small, poorly fitted or top-dose-only effect, or another doubt; inactive = no such curve, though single readings can be large; an effect the other way counts as inactive or inconclusive. Unless noted, % is set by controls: 0 for no effect and ±100 for the full control effect.

SMILES | HT1080 IDH1KD tx | HT1080-NT tox | 12-LOX inh | TDP1 cell noCPT | IL1B secr inh | TDP1 cell CPT
COc1cccc(-c2cc(-c3cccnc3)c3cncn3c2)c1OC | . | . | 26%[176 µM] | . | . | .
FC(F)c1nc2nc(Cl)c(Cl)nc2[nH]1 | ? | -13% | -8% | ? | 41 | 16µM*
O=Cc1ccc2ccc3cccnc3c2n1 | ? | ? | -6% | 3.3µM* | ? | 5.2µM*
CCOC(=O)C1CCCN(C(=O)Cn2ncc3c([nH]c4ccccc43)c2=O)C1 (stereo unspecified) | 6% | 9% | ? | ? | -84* | ?
Cc1cccc(-n2c(=O)c3ccccc3n(Cc3ccccc3)c2=O)c1 | . | . | -20% | ? | . | 23µM*
O=Cc1cccc(-c2cccs2)c1 | . | . | 4%[12.5 µM] | . | . | .
O=C(NCCSC1CCCC1)c1cccs1 | . | . | 19% | . | . | .
N#C/C(=C\c1cccs1)C(=O)NCc1cccnc1 | -1% | -5% | -12% | 13% | 14 | -6%
CCCCC[C@@H](C)N1C[C@H](COCc2ccccc2)Oc2cc(N3CC[C@@H](O)C3)ccc2S1(=O)=O | ? | ? | ? | 21µM* | -13 | ?
COc1ccc(CNC(=O)c2cc3n(n2)CC(c2ccc4c(c2)OCO4)OC3)cc1OC (stereo unspecified) | . | . | 1% | . | . | .
O=c1[nH]nc2n1CCN(Cc1ccncc1)CC2 | . | . | 6% | . | . | .
Cc1ccccc1Cn1c(Cc2ccccc2)nc2ccccc21 | 1% | 0% | -3% | 18µM* | -20 | ?
CCN(C(=O)c1coc(=O)c(Br)c1)c1ccc2c(c1)OCO2 | ? | ? | ? | 1µM* | -11 | 1.5µM*
O=C(NCc1ccccc1)N1CCC(O)(c2csc(CN3CC[C@@H](O)C3)n2)CC1 | . | . | 22%[176 µM] | . | . | .
CC(=O)Nc1ccc(NC(=O)CC2SC(=O)N(CC(=O)c3ccccc3)C2=O)cc1 (stereo unspecified) | 5% | 0% | -44% | 21µM* | -5 | 18µM*
CCCc1nc2ccccc2c(=O)n1NC(=O)c1c(O)c2ccccc2n(C)c1=O | 0% | 0% | 7% | ? | 3 | ?
CC(C)c1ccc(NC(=S)NN(c2ccccc2)c2ccccc2)cc1 | -9% | -11% | 40µM* | 26µM* | -22 | 13µM*
CC(C)CCNC(=O)c1cc(-c2ccc(Br)s2)nc2ccccc12 | . | . | -22% | ? | . | 15µM*
CC(C)CCNc1nc(C(=O)OC(C)C(=O)NC(=O)NC2CC2)cs1 (stereo unspecified) | . | . | -27% | . | . | .
CC(C)(C)c1cc(-c2ccccc2)c2cc([N+](=O)[O-])ccc2n1 | . | . | 19% | . | . | .
CCc1c(C)sc(NC(=O)c2c(F)cccc2F)c1C#N | . | . | -7% | . | . | .
CC[C@H]1CN(S(=O)(=O)c2ccc(OC)cc2)CC[C@H]1CC(=O)NCCN1CCOCC1 | . | . | 14% | . | . | .
CCOc1cc(CNCCCN2CCOCC2)cc(Br)c1OCC(=O)Nc1cccc(C(F)(F)F)c1 | ? | ? | ? | 4.1µM* | -22 | 5.2µM*
Cc1ccc(NC(=S)N2CCCN(Cc3ccc(F)cc3)C2)c(C)c1 | -17% | -9% | ? | 21µM* | -22 | ?
CNC(=O)[C@@H]1CN(C(=O)COc2ccc(Cl)cc2C)C[C@H]1COC | . | . | 54% | . | . | .
SMILES | HT1080 IDH1KD tx | HT1080-NT tox | 12-LOX inh | TDP1 cell noCPT | IL1B secr inh | TDP1 cell CPT
O=C(Nc1ccccc1)C1Cc2c(-c3ccccc3Oc3ccccc3)ccnc2O1 (stereo unspecified) | ? | ? | ? | ? | -57* | ?
CCCc1cc(=O)n2[nH]c(NC(=O)C3CCCCC3)nc2n1 | . | . | -49% | . | . | .
COc1ccc(-c2cnc(N)nc2-c2ccc(OCc3ccccc3F)cc2O)cc1OC | . | . | -13% | . | . | .
CC(C)(C)c1ccc(-c2nc(SCCOc3ccc(Cl)cc3)n3[nH]c(=O)cc3n2)cc1 | . | . | 0% | -80% | . | 18µM*
Cn1c(=O)c2c(nc(NCCc3ccccc3)n2Cc2cccc(Br)c2)n(C)c1=O | . | . | 0% | 13µM* | . | 12µM*
C=CCc1cccc2cc(C(=O)NCCc3c(C)[nH]c4c(C)cccc34)c(=O)oc12 | . | . | -6% | . | . | .
CS(=O)(=O)Nc1ccc(C2=NN(C(=O)c3ccco3)C(c3ccc4nccnc4c3)C2)cc1 (stereo unspecified) | . | . | -24% | . | . | .
CC1CCCN(c2nc3c(c(=O)n(C)c(=O)n3C)n2CC(=O)O)C1 (stereo unspecified) | . | . | -9% | . | . | .
CC(=O)Nc1ccc(/C=C(/C#N)C(=O)C(C)(C)C)cc1 | . | . | -23% | . | . | .
